In PubChem BioAssay (EPA / NIEHS) one finds outcome and AC50 data, which are given here for 39 molecules.

A structure can be active in one record and inactive in another. Activity calls are given as the source filed them. The calls were made as follows: active = hit-call score of the fitted dose curve at least 0.9, where 1 is the maximum; inactive = score below 0.9.

Read-out in this experiment: Interferon-gamma inducible Protein 10 (IP10), CXCL10 (gene 3627)
As to the kind of experiment: BSK_KF3CT_IP10: BioMAP Diversity Plus: KF3CT Assay for Interferon-gamma inducible Protein 10 (IP10) Biomarker Activity (AID 2283068). The conditions noted are these: primary human keratinocytes with fibroblasts; actives raise or lower the signal. As to the method:
BSK_KF3CT is a cell-based, multiplexed-readout assay that uses keratinocytes and foreskin fibroblasts, a human skin primary cell co-culture, with measurements taken at 24 hours after chemical dosing in a 96-well plate.BSK_KF3CT_IP10 is an assay component measured in the BSK_KF3CT assay. It measures IP-10 antibody related to regulation of gene expression using ELISA technology.Data from the assay component BSK_KF3CT_IP10 was analyzed into 1 assay endpoint. This assay endpoint, BSK_KF3CT_IP10, was analyzed with bidirectional fitting relative to DMSO as the negative control and baseline of activity. Using a type of binding reporter, gain or loss-of-signal activity can be used to understand changes in the signaling as they relate to the gene CXCL10. Furthermore, this assay endpoint can be referred to as a primary readout, because this assay has produced multiple assay endpoints where this one serves a signaling function. To generalize the intended target to other relatable targets, this assay endpoint is annotated to the cytokine intended target family, where the subfamily is chemotactic factor.
The levels of cell surface (or secreted, indicated by the prefix "s") biomarker endpoints were measured by ELISA. Overt cytotoxicity to cells in confluent adherent cultures (all systems other than the BT system) was assessed by measuring total protein levels using sulforhodamine B (SRB) staining in parallel cultures at the time of biomarker measurements, indicated as SRB endpoints. For proliferation assays for adherent cell types, individual cell types are cultured at sub-confluence and relative cell numbers quantified by SRB staining at time points optimized for each system (48 h: 3C and CASM3C systems; 72 h: BT and HDF3CGF systems; 96 h: SAg system). SRB was performed by staining cells with 0.1% SRB after fixation with 10% TCA and reading wells at 560 nm.Viability and proliferation of PBMC (T cells) was quantified by Alamar Blue reduction for the SAg and BT systems. For PBMC viability (referred to as PBMC Cytotoxicity within the assay endpoint names), cells were plated (75,000/well in a 96-well plate) and then chemical samples added for 1 h before addition of activators, SEB and TSST-1 (20 ng/mL final concentration each). Cells were incubated for 90 h. Then, Alamar Blue (20 uL/well) (Invitrogen, Cat DAL1100) was added for 6 h, and the plates were read with a fluorescence microplate reader at 546/580 nm (excitation/emission). For PBMC proliferation, cells were plated and activated as above but incubated for only 16 h prior to addition of Alamar Blue. Plates were read after 6 h.
In the case of `OC1CCC(C2CCCCC2)CC1` (stereo not given), the result was inactive.

On to `CC(C)(C)CC(C)(C)c1ccc(O)c(-n2nc3ccccc3n2)c1`, for which the result was inactive. On to `CC1=C(/C=C/C(C)=C/C=C/C(C)=C/C(=O)O)C(C)(C)CCC1`, for which the AC50 was 25.6 µM (active). For `COCC(C)OCC(C)O` (stereo not given), the outcome was inactive. As to `COCC(C)O` (stereo not given), the outcome was inactive. Turning to `COC(=O)CCCCC(=O)OC`, the outcome was inactive. For the molecule `CCOC(=O)CC(O)(CC(=O)OCC)C(=O)OCC`, the result was inactive. On to `NC(=O)N1C(=O)C(C(=O)c2cc(Cl)cs2)c2cc(F)c(Cl)cc21` (stereo not given), for which the AC50 is 8.07 µM (active). For the molecule `OCCC(F)(F)C(F)(F)C(F)(F)C(F)(F)C(F)(F)C(F)(F)C(F)(F)C(F)(F)F`, the AC50 was 15.7 µM (active) and the result was inactive.

With `ClC1=C(Cl)C(Cl)(Cl)C(Cl)=C1Cl`, the AC50 is 8.82 µM (active).

As to `c1ccc2c(c1)ccc1ccccc12`, the result was inactive.

Regarding `NCC(F)(F)C(F)(F)C(F)(F)C(F)(F)C(F)(F)C(F)(F)C(F)(F)F`, the result was inactive. In the case of `CCCCCCCCCCCCN1CCCC1=O`, the AC50 is 35.5 µM (active). As to `OC1CCCCC1`, the result was inactive. Regarding `COc1ccc([N+](=O)[O-])cc1N`, the outcome was inactive. Turning to `CCCCC(CC)COC(=O)CCCCC(=O)OCC(CC)CCCC` (stereo not given), the result was inactive. In the case of `CCCCCCCCCCCCCC[N+](C)(C)C`, the AC50 is 4.81 µM (active). `CCC(=C(c1ccc(O)cc1)c1ccc(OCCN(C)C)cc1)c1ccccc1`: the AC50 is 10.4 µM (active). With `CC(=O)NC1(c2cccc(F)c2)CCN(CC[C@@]2(c3ccc(Cl)c(Cl)c3)CN(c3ccccc3)C(=O)CO2)CC1`, the AC50 was 25.3 µM (active). For the molecule `CC[C@H](c1ccc(O)cc1)[C@@H](CC)c1ccc(O)cc1`, the AC50 was 26.5 µM (active).

As to `O=C(O)Cc1cc(I)c(Oc2cc(I)c(O)c(I)c2)c(I)c1`, the concentration at half-maximal activity (AC50) is 4.59 µM (active). As to `CCCCCCCC(=O)O`, the result was inactive. `Nc1cccc2c(N)cccc12`: the result was inactive. Take `O=[N+]([O-])c1ccc(O)cc1`: the outcome was inactive. As for `CCCOc1sc(C(=O)N2CCC(c3cc(CN)ccc3F)CC2)c(C)c1Br`, the AC50 is 7.07 µM (active). With `CCCCC(CC)COC(=O)CCCCC(=O)OCc1ccccc1` (stereo not given), the result was inactive. Turning to `c1ccc2cc3c(ccc4ccccc43)cc2c1`, the result was inactive. Still for that read-out and setting: to `C#C[C@]1(O)CC[C@H]2[C@@H]3CCC4=CC(=O)CC[C@@H]4[C@H]3CC[C@@]21C` belongs “inactive”. Regarding `CCCCOCCO`, the outcome was inactive. For the molecule `CCCCCCCCOC(=O)CCCCCCCCC(=O)OCCCCCCCC`, the result was inactive.

In the case of `O=c1c(-c2ccc(O)cc2)coc2cc(O)ccc12`, the result was inactive. As to `CC(C)(C)c1cccc(C(C)(C)C)c1O`, the AC50 was 37.5 µM (active). For the molecule `O=C(OCCOCCOC(=O)c1ccccc1)c1ccccc1`, the outcome was inactive. On to `CC(C)(C)c1cc(C(C)(C)C)c(O)c(C(C)(C)C)c1`, for which the AC50 is 32.8 µM (active). For `CCCCCCC(=O)O`, the outcome was inactive.

Turning to `CCCOC(=O)c1ccc(O)cc1`, the result was inactive. Turning to `N#C[C@@H]1CC(F)(F)CN1C(=O)CNC1CC2CCC(C1)N2c1ncccn1` (stereo not given in full), the result was inactive. Turning to `Oc1cc2ccccc2c2ccccc12`, the AC50 was 7.34 µM (active).

As for `Cc1cc(C)c(O)c(C)c1`, the result was inactive.
